Bioassay records as filed in PubChem BioAssay.
JMJD2A Tudor – qHTS Assay for Inhibitors of JMJD2A-Tudor Domain; 390,000 tested, 4.4% active; Lysine-specific demethylase 4A (Homo sapiens), O75164; AlphaScreen JMJD2A-Tudor / H3K4me3 peptide binding; Potency, µM (series often up to 114 µM), inactives show at the top dose activity change, negative = inhibition, hits mostly inhibitors; note: % is set by controls: 0 for no effect and ±100 for the full control effect; nearly all actives have a fitted effect of over 50% in size
HP1b binding inh – HTS for Inhibitors of HP1-beta Chromodomain Interactions with Methylated Histone Tails | Chromobox protein homolog 1 (Homo sapiens), P83916 | AlphaScreen HP1-beta / biotin-H3K9me3 peptide binding | Potency, µM (series often up to 114 µM), for the others: top-dose activity change, negative = inhibition, usual class: inhibitors | 390,000 tested, 0.56% active | AID 540317, 2011; note: nearly all actives have a fitted effect of over 70% in size
Target sequence (P83916 whole entry, looked up): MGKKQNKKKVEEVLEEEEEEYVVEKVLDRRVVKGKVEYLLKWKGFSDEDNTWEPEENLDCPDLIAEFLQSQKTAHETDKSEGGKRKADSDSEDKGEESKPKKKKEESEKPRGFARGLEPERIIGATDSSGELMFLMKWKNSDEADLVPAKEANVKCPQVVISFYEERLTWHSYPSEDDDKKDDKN
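Compound inhibition of the preformed complex between 50 nM HP1-beta and 50 nM biotinylated H3K9me3 peptide was read by AlphaScreen. Buffer was PBS pH 7.4 with 0.01% Tween-20. Incubations ran 30 min at room temperature, with 10 ug/mL donor/acceptor beads.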
VDR inh – Inhibitors of the vitamin D receptor (VDR): qHTS; VDR-SRC2-3 peptide fluorescence polarization, 2 h; Potency, µM, inactives show max response, negative = inhibition, actives largely listed as inhibitors; 400,000 tested, 0.93% active; AID 504847, 2011; note: % is set by controls: 0 for no effect and ±100 for the full control effect
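Fluorescence polarization assay of small-molecule disruption of VDR binding to coregulator peptide SRC2-3. Compounds and controls pin-transferred, then read after 2 h incubation at ambient room temperature.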
BAZ2B inh – qHTS Assay for Inhibitors of BAZ2B; Bromodomain adjacent to zinc finger domain protein 2B (Homo sapiens), Q9UIF8; AlphaScreen BAZ2B-H3K14Ac peptide displacement; Potency, µM (doses to about 114 µM), without a hit: at the highest dose activity change, negative = inhibition, actives largely listed as inhibitors; 360,000 tested, 4.4% active; AID 504333, 2011; note: % is set by controls: 0 for no effect and ±100 for the full control effect; nearly all actives have a fitted effect of over 60% in size
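In this displacement format the biotinylated H3(5-23) peptide acetylated at Lys14 serves as ligand at 50 nM, with BAZ2B at 50 nM in PBS pH 7.4 containing 0.01% Tween-20. Donor and acceptor beads are 10 ug/mL final.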
G9a inh – qHTS Assay for Inhibitors of Histone Lysine Methyltransferase G9a; Histone-lysine N-methyltransferase EHMT2 (Homo sapiens), Q96KQ7; G9a H3K9 monomethylation, AlphaScreen, 2 h; Potency, µM (series often up to 102 µM), for inactives: at the top dose activity, negative = inhibition, usual class: inhibitors; 350,000 tested, 8.8% active; AID 504332, 2011; note: % is set by controls: 0 for no effect and ±100 for the full control effect; nearly all actives have a fitted effect of over 75% in size
Target sequence (Q96KQ7 913-1193 limits assumed): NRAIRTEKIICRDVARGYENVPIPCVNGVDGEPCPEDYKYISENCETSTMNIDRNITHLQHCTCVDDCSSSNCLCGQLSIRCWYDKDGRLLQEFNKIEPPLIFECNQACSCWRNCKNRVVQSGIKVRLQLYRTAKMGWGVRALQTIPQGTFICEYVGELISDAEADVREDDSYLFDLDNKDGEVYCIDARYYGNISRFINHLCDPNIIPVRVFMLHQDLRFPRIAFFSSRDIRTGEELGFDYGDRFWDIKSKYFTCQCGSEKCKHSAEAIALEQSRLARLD
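Methyltransferase reactions run at room temperature for 2 h (20 nM enzyme, 500 nM biotin-H3K9 peptide, 20 uM SAM) after a 15 min compound preincubation; product detected by AlphaScreen beads and anti-H3K9me1 antibody.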
PLK1 PBD block – qHTS for Inhibitors of PLK1-PDB (polo-like kinase 1 - polo-box domain): Primary Screen. Serine/threonine-protein kinase PLK1 (Homo sapiens), P53350. 360,000 tested, 2.8% active. Plk1 PBD binding of FITC phosphopeptide, fluorescence polarization. Potency, µM, without a hit: max response, negative = inhibition, actives largely listed as inhibitors; note: series mostly up to about 57 µM; % is set by controls: 0 for no effect and ±100 for the full control effect; nearly all actives have a fitted effect of over 65% in size
* = called active by the depositor; ? = inconclusive; · = no result given; [ ] = dose if it differs, or a comment. Rows were chosen to be rich in hits. Some 11% of all compounds tested hit in one or more screens of this group. Calls come from the whole dose curve; as a rule, active = well fitted curve in the direction sought with a large enough effect; inconclusive = small, poorly fitted or top-dose-only effect, or another doubt; inactive = no such curve, though single readings can be large; an effect the other way counts as inactive or inconclusive. Potency is the fitted concentration of half-maximal effect.

SMILES	JMJD2A Tudor	HP1b binding inh	VDR inh	BAZ2B inh	G9a inh	PLK1 PBD block
N=C1C=CC=C2C1=NC1(CCCCC1)N2O	?	?	-14%	45µM*	?	-4%
CCCC(c1nnnn1Cc1ccc(OC)cc1)N1CCC(C(N)=O)CC1 (stereo unspecified)	-18%	28%	1%	?	71µM*	-2%
Cc1cc(=O)n(CCCO)c(O)c1C#N	-13%	16%	8%	-31%	45µM*	-5%
CCn1c(CC(=O)Nc2ccc(F)cc2)nnc1SCC(=O)N1CCOCC1	-20%	15%[57 µM]	19%	-12%	-39%	30µM*
Cc1ccc(COC(=O)c2ccc(-c3nnn(Cc4ccc(C)cc4)n3)cc2)cc1	-2%	28%	-11%	-13%	-1%[59 µM]	·
COc1ccccc1Cc1c(-c2ccc(C)cc2)nc2c(C)cc(Br)cn12	·	·	·	·	·	-4%
COc1cc(CNc2ccc3c(c2)ncn3C(C)C)cc(OC)c1OC	-20%	11%	-13%	-27%	?	·
CCN(c1ccccc1)S(=O)(=O)c1ccc(C(=O)N(CCN(C)C)c2nc3c(F)cc(F)cc3s2)cc1	·	·	·	-15%	45µM*	·
CC1CCCN(C(=O)CN2C(=O)CSc3ccc(S(=O)(=O)N4CCOCC4)cc32)C1 (stereo unspecified)	-18%	18%	-1%	-3%	15%[59 µM]	27µM*
Cc1ccc(-c2ccc(CCC(=O)O)n2C(C)C)cc1	-30%	-3%	0%	?	79µM*	?
O=C(O)C(c1ccccc1)N1C(=O)/C(=C\c2ccc(-c3ccccc3Cl)o2)SC1=S (stereo unspecified)	20µM*	?	50µM*	18µM*	40µM*	?
CC(C(=O)NNS(=O)(=O)c1cccc(C(F)(F)F)c1)n1nnc(N2CCOCC2)n1 (stereo unspecified)	14µM*	15%	7%	-16%	32µM*	-2%
Cc1cc2ccccn2c1C(=O)c1ccc(C#N)cc1	-15%	-4%	5%	?	?	-11%
CCCn1c(=O)c2sccc2n2c(CCCC(=O)Nc3ccc(Oc4ccc(Cl)cc4)cc3)nnc12	-18%	58%	8%	7%	7%[59 µM]	·
COc1ccc(CNCc2c(F)cccc2F)cc1OC	4µM*	-4%	-6%	-39%	10µM*	-20%
CC(=O)c1cccc(NC(=O)C2CCN(C(=O)c3cccs3)CC2)c1	-5%	9%	9%	-18%	-23%	-6%
O=C(Oc1ccc(-c2ccccc2)cc1)c1ccco1	6%	43%[57 µM]	-8%	·	·	4%
CCCCn1c(=O)[nH]c(=O)c2c1nc(-c1ccc(-c3ccccc3Br)o1)n2CCOC	-30%	5%	1%	-7%	16µM*	-23%
O=C(NCCc1ccccc1)c1ccc(=O)oc1	-14%	31%	3%	-3%	9%[12.7 µM]	-9%
CC(Sc1nnc(N)s1)C(=O)Nc1ccc2c(c1)OCCO2 (stereo unspecified)	-11%	19%	0%	-3%	8%	-12%
CN1/C(=N\O)c2cccc3cccc1c23	17%	-13%	?	4%	32µM*	27µM*
O=C(Oc1ccc2c3c(c(=O)oc2c1)CCCC3)c1ccco1	-5%[11.4 µM]	-5%	-14%	-22%	?	24µM*
O=C(c1ccccc1Oc1ccc(C(F)(F)F)cc1[N+](=O)[O-])N1CCOCC1	-13%	17%	-5%	3%	-2%[59 µM]	-9%
COc1cccc(OC)c1OCCCCc1c(C)n[nH]c1C	-12%	9%	-1%	-34%	?	-8%
CC(C)(C)C(=O)Nc1ccc(-c2nc3ccccc3s2)cc1	-7%	30%	4%	-1%	5%[59 µM]	·
SMILES	JMJD2A Tudor	HP1b binding inh	VDR inh	BAZ2B inh	G9a inh	PLK1 PBD block
Cc1cc(=O)n(Cc2cccc(Cl)c2)c2c1c(C)nn2-c1ccccc1	14%	55%	8%	-10%	31%[59 µM]	·
O=c1ccn(CCCBr)c(=O)[nH]1	4%	39%	2%	-4%	40µM*	2%
O=C(CSc1ncc(C(F)(F)F)cc1Cl)N1CCNC1=O	-2%	47%	-12%	·	·	27µM*
CCOc1ccccc1CN1[C@@H](c2ccc(OC)cc2)CC(C(=O)OC)(C(=O)OC)[C@H]1c1ccccc1	·	·	·	·	·	-10%
CN(Cc1ccco1)C(=O)CSc1nc(C2CC2)n(-c2ccccc2)n1	-19%	31%	?	?	32µM*	-12%
C[C@@H](/C=C/c1ccc2ccccc2c1)C1COC(=O)C[C@H]1O (stereo partly specified)	-16%	38%	-13%	·	·	·
Cc1ccc(CSCC(=O)N(C)CC(=O)Nc2ccc(Cl)c(Cl)c2)cc1	2%	40%	-16%	9%	8%[59 µM]	2%
COc1cc(C(=O)O)cc(OC)c1OCc1cc(C(=O)O)oc1C	?	-5%	4%	?	50µM*	-10%
CN(c1ccc(C(=O)NC2CCCCC2)cc1)S(=O)(=O)c1ccccc1	4%	44%	7%	·	·	-5%
Cc1ccc(OCC(=O)NNC(=O)CSC(=S)N2CCCC2)cc1	-16%	30%	-13%	-4%	45µM*	-11%
O=C(NCC(c1ccco1)N1CCN(c2ccccc2)CC1)c1ccc2c(c1)OCO2 (stereo unspecified)	-31%	1%	-7%	-22%	?	4%
Cc1cc(C)n(/N=C/c2cc([N+](=O)[O-])ccc2O)c(=O)c1	?	17%	15%	50µM*	?	-1%
c1csc(CNCCCN2CCOCC2)c1	-10%	24%	-10%	-8%	?	-4%
CCCCn1c(=O)nc2n(-c3ccc(C)cc3)c3ccccc3cc-2c1=O	-5%	·	-19%	5%	18%	-1%
CC(=O)c1ccc(NC(=S)Nc2ccc3cn[nH]c3c2)cc1	-31%[57.1 µM]	-4%	-27%	-12%	45µM*	30µM*
O=C(/C=C/c1ccccc1)N1CCN(Cc2cc(=O)n3nc(-c4ccccc4Cl)sc3n2)CC1	-15%	11%[57 µM]	-1%	7%	14%[59 µM]	·
COCC(=O)Nc1nc(-c2ccccc2)c(C)s1	-11%	-4%	-1%	9%	45µM*	?
